Test results from PubChem BioAssay AID2718 (Broad Institute, 2010).
Hit rate of the full screen: of about 320,000 compounds, about 480 (0.15%) were called active. About 1% were inconclusive and are not listed. For the sample, actives were picked, then their nearest neighbours and some compounds at random. Unmarked numbers belong to inactive results. No stated cut-off is given here; in the data, active means inhibition above about 26% (passing the limit was not always enough); inconclusive means no clear call, values can overlap the other calls.

The compounds below were run against Histone deacetylase 3 (Homo sapiens) (UniProt O15379) (assay: HDAC3 deacetylase inhibitors, primary screen, biochemical, fluorescence, cell-free homogeneous (AID 2718)). Conditions: recombinant HDAC3, fluorogenic peptide/trypsin coupled, at 8.3 µM, stronger effect = higher value.
Sequence of Histone deacetylase 3 (Homo sapiens) (O15379 whole entry, looked up): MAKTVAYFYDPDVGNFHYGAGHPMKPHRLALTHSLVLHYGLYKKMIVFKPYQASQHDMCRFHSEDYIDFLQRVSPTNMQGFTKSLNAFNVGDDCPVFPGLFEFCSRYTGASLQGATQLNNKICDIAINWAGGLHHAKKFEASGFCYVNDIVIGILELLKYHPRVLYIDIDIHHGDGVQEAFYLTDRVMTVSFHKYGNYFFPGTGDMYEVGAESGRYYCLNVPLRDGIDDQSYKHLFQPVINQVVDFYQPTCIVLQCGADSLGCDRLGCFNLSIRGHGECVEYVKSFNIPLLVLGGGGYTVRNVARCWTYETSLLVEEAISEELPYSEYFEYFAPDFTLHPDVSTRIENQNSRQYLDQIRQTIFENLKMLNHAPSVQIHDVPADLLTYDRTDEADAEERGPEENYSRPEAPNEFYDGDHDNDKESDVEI

Row | Compound | inhibition
1 | Cc1ccc(NC(=O)CN(C)C(=O)c2ccc(Cl)c(S(=O)(=O)NCc3ccco3)c2)cc1 | 1.2%
2 | CN(c1ccccc1)S(=O)(=O)c1cc(C(=O)N2CCN(c3ncccn3)CC2)ccc1Cl | 5.51%
3 | CN(CC(=O)NCCc1ccc(S(N)(=O)=O)cc1)CC(=O)Nc1ccc(Cl)cc1 | 2.8%
4 | CCOC(=O)c1ccc(N2C(=O)CC(N(C)Cc3ccccc3)C2=O)cc1 (configuration not stated) | -1.1%
5 | CN(C(=O)CSc1cccc[n+]1[O-])C1CCCCC1 | -0.125%
6 | CCCN(CC1CC1)C(=O)COC(=O)c1ccc(C)cc1O | -5.26%
7 | CCOC(=O)C1(Cc2cccc(OC)c2)CCN(Cc2csc(C(C)=O)c2)CC1 | 0.985%
8 | C#CCOCCOCCOCCNc1nc(N2CCN(C(=O)CCCCCCCCCCNC(=O)Cn3cc(CCCCCN)nn3)CC2)nc(N2CCN(C(=O)CCCCCCCCCCNC(=O)[C@H](CO)n3cc(CCCSC)nn3)CC2)n1 | 22.2%
9 | COC(=O)c1nc(NC(=O)c2ccc(Cl)cc2)n[nH]1 | 7.09%
10 | CC(C)Cn1c(SCC(=O)Nc2ccc(Cl)cc2F)nc(O)cc1=O | 8.68%
11 | c1ccc2c(CCN3CCNC[C@H]3Cc3cccc4ccccc34)cccc2c1 | 4.64%
12 | O=C(C1=C[C@H](C2CC2)C[C@H](OCc2ccc(CO)cc2)O1)N1CCN(Cc2ccccc2)CC1 | -8.37%
13 | COC(=O)[C@]1(CC(C)C)N[C@H](c2ccc(SC3CCCCC3)cc2)[C@@H]2C(=O)N(C)C(=O)[C@@H]21 | 16%
14 | CC(C)(C)OC(=O)C[C@@H]1C/C=C\C[C@H](CC(=O)N[C@@H](CO)Cc2ccccc2)C(=O)N[C@H](Cc2ccccc2)COC1=O | -0.452%
15 | S=c1[nH]nc2c3c4c(sc3ncn12)CCCC4 | 42.4% (active)
16 | COc1ccc2sc(-c3ccc(S(C)(=O)=O)cc3)c(C#Cc3cncn3C)c2c1 | -6.51%
17 | C[C@H]1COC(=O)[C@H](CC(=O)OC(C)(C)C)C/C=C\C[C@@H](CC(=O)N[C@H](CO)Cc2ccccc2)C(=O)N1 | -4.05%
18 | Cc1ccc(S(=O)(=O)N(CCCN(C)C)Cc2ccc3c(c2)OCO3)cc1 | 5.59%
19 | COc1ccccc1C(=O)OCC(=O)Nc1cccc(S(=O)(=O)NC2=NCCCCC2)c1 | -6.85%
20 | Cc1cccc(C)c1Nc1nnc(SCC(=O)NCCCN2CCCC2=O)s1 | 0.701%
21 | CC(=O)Nc1ccc(S(=O)(=O)NCCC(=O)N2CCN(c3ccccc3Cl)CC2)cc1 | -4.42%
22 | O=C(C1=C[C@H](c2ccc(C(F)(F)F)cc2)C[C@H](OCc2ccc(CO)cc2)O1)N1CCN(Cc2ccccc2)CC1 | 33.5% (active)

Row | Compound | inhibition
23 | CC(C)n1cnc2c(NCc3ccccc3)cc(N[C@@H](CO)Cc3ccccc3)cc21 | 11.4%
24 | S=c1[nH]c2ccccc2c2ccccc12 | 2.2%
25 | Cc1[nH]c2ccccc2c1SCC(=O)Nc1nccs1 | -0.0176%
26 | C=CC[C@H](CC(=O)N(CCO)Cc1ccccc1)C(=O)N[C@@H](COC(=O)[C@@H](CC=C)Cc1ccc(F)cc1)Cc1ccccc1 | 40.9% (active)
27 | O=C(Nc1ncccc1O)c1ccc(S(=O)(=O)N2CCCC2)cc1 | 72.1% (active)
28 | CCCC1CCC(=NNC(=S)NCCc2ccccc2)CC1 (configuration not stated) | -4.85%
29 | COc1ccc(C(=O)COC(=O)C(O)c2ccccc2)c(OC)c1 (configuration not stated) | 8.77%
30 | CCOC(=O)C1Cn2c(nc3c(c2=O)C(C)(CC)Cc2ccccc2-3)S1 (configuration not stated) | -2.26%
31 | CCN(C(=O)COC(=O)c1ccccc1O)c1cccc2ccccc12 | 2.66%
32 | C=CC[C@H](CC(=O)NCCO)C(=O)N[C@@H](COC(=O)[C@@H](CC=C)Cc1ccc(F)cc1)Cc1c[nH]c2ccccc12 | 9.77%
33 | Cc1ccc(S(=O)(=O)N2CCN(C(=O)CN3C(=O)NC(C)(c4ccc(Cl)cc4)C3=O)CC2)c(C)c1 (configuration not stated) | -0.669%
34 | CC1COC2C(O1)N(S(C)(=O)=O)CCN2S(C)(=O)=O (configuration not stated) | -8.42%
35 | CC(=O)c1ccc(NC(=O)CSc2nc3ccccc3c(=O)n2CCCN2CCOCC2)cc1 | 12.2%
36 | Cc1ccc2nc(-c3ccc(NC(=O)c4cccnc4)cc3)oc2c1 | -0.79%
37 | CS(=O)(=O)c1ccc(Cl)c(NC(=O)COC(=O)c2cccc(S(=O)(=O)N3CCCC3)c2)c1 | 5.04%
38 | COc1cc(CN2CCC(C(N)=O)CC2)ccc1OCc1ccccc1 | -3.96%
39 | CC1Sc2ccc(C(=O)NCc3ccccc3Cl)cc2NC1=O (configuration not stated) | 3.12%
40 | CC[C@@H]1CCCCc2ccccc2[C@@H](C(=O)C[C@H](O)CC(C)=O)OC1=O | -4.02%
41 | O=C(Nc1cc(S(=O)(=O)Nc2ccc(Cl)cc2)ccc1O)c1ccc(F)cc1F | 8.91%
42 | O=C(Nc1ccc(Br)cn1)C1CCN(S(=O)(=O)c2cccs2)CC1 | -1.41%
43 | Cc1ccc(NC(=O)C2CC2)cc1S(=O)(=O)N1CCOCC1 | 1.59%
44 | CC(=O)c1nn(-c2ccc(C)cc2)cc1C(=O)c1cccc(Br)c1 | 7.63%

Row | Compound | inhibition
45 | CCOC(=O)c1nn(-c2ccccc2F)c2nc(Nc3ccccc3)cc(=O)n12 | 4.54%
46 | O=C(Nc1ccccc1F)c1ccc(S(=O)(=O)N2CCCCCC2)cc1 | 7.14%
47 | Cc1ccc(C(=O)NNC(=O)CSc2nnc3ccccn23)cc1 | -19.4%
48 | COc1ccc(C(=O)n2nc(-c3ccc(C)cc3)nc2N)cc1OC | 9.8%
49 | C=CC[C@@H](CC(=O)N[C@H](CO)Cc1ccccc1)C(=O)N[C@@H](COC(=O)[C@@H](CC=C)Cc1ccc(F)cc1)Cc1c[nH]c2ccccc12 | 0.653%
50 | C=C(C)COc1ccc(-c2n[nH]c(C)c2-c2ccccc2)c(O)c1 | 28.9% (active)
51 | Clc1ccc2nc(CSc3ccccc3)cn2c1 | 10.1%
52 | C=CC[C@H](CC(=O)OC(C)(C)C)C(=O)OC[C@H]1CCCN1C(=O)[C@H](CC=C)CC(=O)N(CCO)Cc1ccccc1 | 1.66%
53 | O=C(N/N=C/c1ccccn1)c1ccc(S(=O)(=O)N2CCCCCC2)cc1 | -5.66%
54 | COc1cc(Cl)c(C)cc1NC(=O)CSc1nnc(CN2CCCC2)o1 | -2.25%
55 | CCOc1ccc(N2C(=O)CC(N(O)c3ccccc3)C2=O)cc1 (configuration not stated) | -2.22%
56 | O=C(COC(=O)c1cccc(Cl)c1)NC(=O)NCc1ccccc1 | 1.01%
57 | Cc1cc(NC(=O)CSc2nnc(-c3ccco3)n2N)no1 | 2.85%
58 | COc1cc(CNC2CCCC2)c(Br)cc1OCc1ccccc1 | 3.98%
59 | Fc1ccc2cnc(-c3ccccc3)cc2c1 | -0.273%
60 | Cc1ccc(-c2nn(-c3ccccc3)cc2/C=C2\SC(=S)N(CCCCCC(=O)O)C2=O)o1 | 31.7% (active)
61 | Cc1nnc(SCC(=O)Nc2ccc(S(=O)(=O)Nc3ccc(Cl)nn3)cc2)s1 | 0.425%
62 | O=C(Nc1cc(S(=O)(=O)N2CCCCC2)ccc1Cl)C1COc2ccccc2O1 (configuration not stated) | -0.0794%
63 | COc1ccc(C(=O)OCc2cc(=O)n3ccsc3n2)cc1F | 0.474%
64 | CCCCn1c(N)c(N(CCOC)C(=O)COc2c(C)cccc2C)c(=O)[nH]c1=O | -1.76%
65 | CC1(C)CC(=O)C=C(c2ccc(Cl)c(C(F)(F)F)c2)C1 | 3.15%
66 | O=C(Cn1cnc2c(OCc3ccccc3)ncnc21)NCCCn1ccnc1 | -4.2%

Row | Compound | inhibition
67 | C[C@H]1CN([C@@H](C)CO)C(=O)Cc2cc(NS(C)(=O)=O)ccc2O[C@@H]1CN(C)CC1CC1 | -7.37%
68 | O=C(CNC(=O)c1ccccc1F)OCC(=O)c1c[nH]c2ccccc12 | 1.43%
69 | CC1CN(C(=O)c2ccc([N+](=O)[O-])s2)CC(C)O1 (configuration not stated) | -3.39%
70 | Cc1ccc(-c2nc(-c3cccnc3)sc2CC(=O)Nc2ccc(C)c(Cl)c2)cc1 | 6.66%
71 | O=C(OCC(=O)N1CCCCC1)c1ccc(OC(F)(F)F)cc1 | -7.06%
72 | Cc1ccc(S(=O)(=O)NCCNC(C)c2ccc(Br)cc2)cc1 (configuration not stated) | 6.4%
73 | COc1cc(OC)cc(-c2c(C#Cc3ccsc3)c3cc(-c4ccc(SC)cc4)ccc3n2C)c1 | -8.45%
74 | CNS(=O)(=O)c1cccc(C(=O)OCC(=O)N2c3ccccc3NC(=O)C2(C)C)c1 | 4.33%
75 | C=CCC[C@@H](Cc1ccc(F)cc1)C(=O)O[C@H](CNC(=O)[C@H](CC=C)CC(=O)N(CCO)Cc1ccccc1)c1ccccc1 | 48.4% (active)
76 | Nn1c(SCC(=O)NC2CCCc3ccccc32)nnc1C1CC1 (configuration not stated) | 2.63%
77 | Fc1cnc(N2CCOCC2)nc1NCc1ccccc1 | -0.33%
78 | Cc1c(CCO)c(=O)[nH]n1C(=O)c1c(F)cccc1F | -6.64%
79 | CCCCN(C(=O)C1CCC1)c1c(N)n(Cc2ccccc2)c(=O)[nH]c1=O | -3.39%
80 | COc1ccccc1-c1sc2ccccc2c1C#CC1(O)CCCCC1 | 14.4%
81 | Cc1ccc(-c2nn(-c3ccccc3)cc2CN(Cc2ccccc2)C(=O)CCC(=O)O)o1 | -11.8%
82 | O=C(N=C1SC2CS(=O)(=O)CC2N1c1ccccc1)c1ccccc1 (configuration not stated) | 3.67%
83 | Cc1ccc(NS(=O)(=O)c2ccc(C(=O)NCCCN3CCOCC3)cc2)cc1 | -2.45%
84 | CCOc1cc(C(C(=O)NCC2CCCO2)N(C(=O)Cn2nnc3ccccc32)c2cccc(OC)c2)ccc1O (configuration not stated) | -5.33%
85 | COc1ccc2nc3n(c(=O)c2c1)-c1cc(C)ccc1C(=O)NC3Cc1ccc(O)cc1 (configuration not stated) | 4.49%
86 | Cn1c(N)c(C(=O)COC(=O)c2ccc3ccccc3c2)c(=O)n(C)c1=O | -3.95%
87 | Cc1ccc(C)c(S(=O)(=O)N2CCN(c3ncnc4sccc34)CC2)c1 | 8.6%
